Results on twelve compounds are retold here after PubChem BioAssay (NCI).

About 79,000 compounds went through this panel and 15% of them were active in at least one assay; those are over-represented in the sample as a whole. Unmarked numbers belong to inactive results. Cut-off read from the data, not from the text of the source: active = growth inhibition above about 70%; inactive = the rest.

The nature of this experiment: NCI Yeast Anticancer Drug Screen. Data for the cln2 rad14 strain (AID 165).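 Note: 0% = growth equal to vehicle treated cultures.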 The conditions noted are these: S. cerevisiae cln2 rad14 strain, hits give high values; at 50.0 µM unless noted. An outline of the steps:
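Compounds are applied to the cln2 rad14 yeast strain, and growth is then compared with that of vehicle-treated cultures to give inhibition.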
Regarding `CCOC(=O)C1=C(O)C[C@]2(O)C3CC=C(C)[C@@H]4CCO[C@](OC)(C[C@H]2C1)[C@]34C(=O)OC` (some centres not stated), the growth inhibition is 1%.
In the case of `CN1CC(c2ccccc2)C(O)(C2(c3ccccc3)CN(C)CC(c3ccccc3)C2=O)C(c2ccccc2)C1` (configuration not stated), the growth inhibition is -6.7%.
Regarding `COc1ccc(C(=O)CN2CCN(c3ccccc3)CC2)cc1`, the growth inhibition was -52.6%.
Turning to `COc1ccc2c(c1)OC[C@@H]1c3cc(NS(=O)(=O)c4ccccc4)cc(OCc4ccccc4)c3O[C@H]21`, the growth inhibition was -17.3%.
As for `CN(C)Cc1cc(C(=O)/C=C/c2ccc(Cl)c(Cl)c2)cc(CN(C)C)c1O`, the figure is 31.9%; as for `N#Cc1c(-c2ccc(Cl)cc2)c(-c2ccc(Cl)cc2)nn(CCOC(=O)CCC(=O)OCCn2nc(-c3ccc(Cl)cc3)c(-c3ccc(Cl)cc3)c(C#N)c2=O)c1=O`, -24.4%; as for `CN(C)C(=O)C(c1ccccc1)C(c1ccccc1)N(C)C=O` (configuration not stated), -3.3%.
Regarding `Cc1ccc(S(=O)(=O)NC(=O)NNc2ccc(F)cc2)cc1`, the growth inhibition was 17.9%.
Take `CCSc1[nH]c(Nc2nc(-c3ccccc3)n(-c3ccccc3)n2)c(C(N)=O)c1C(N)=O`: the growth inhibition was -5.85%.
In the case of `CO[C@@H]1C2=CC=CC=C[C@H]2n2c(=O)n(-c3ccccc3)c(=O)n21`, the growth inhibition was -14.4%.
On to `Cn1nc(-c2ccccc2)c(C(=O)/C=C/c2ccccc2)c(N2CCCCC2)c1=O`, for which the growth inhibition was 3%.
For `CC(=O)[C@@]1(O)CC[C@H]2[C@@H]3CC[C@@H]4C[C@H](O)CC[C@]4(C)[C@H]3[C@H](O)C[C@@]21C`, the growth inhibition is -34.1%.
